From PubChem BioAssay (NCATS)
Records with an inconclusive call do not appear. Activity calls are given as the source filed them. Unless noted, calls follow the shape of the dose curve; as a rule, active = well fitted curve in the direction sought with a large enough effect; inconclusive = small, poorly fitted or top-dose-only effect, or another doubt; inactive = no such curve, though single readings can be large; an effect the other way counts as inactive or inconclusive.

Tests used:
[1] = qHTS for Inhibitors of the Functional Ribonucleoprotein Complex (vRNP) of Lassa (LASV) Arenavirus: LASV Primary Screen - GLuc reporter signal (AID 1347082; calls by dose curve; tested in HEK293 reporter line; also: nearly all actives have a fitted effect of over 60% in size; also: potency is read from the fitted curve at half-maximal effect)
[2] = qHTS for Inhibitors of the Functional Ribonucleoprotein Complex (vRNP) of Lassa (LASV) Arenavirus: Viability assay - alamar blue signal for LASV Primary Screen (AID 1347083; calls by dose curve; tested in HEK293 reporter line; also: nearly all actives have a fitted effect of over 80% in size; also: potency is read from the fitted curve at half-maximal effect)
[3] = qHTS for Inhibitors of the Functional Ribonucleoprotein Complex (vRNP) of Lymphocytic Choriomeningitis Arenaviruses (LCMV): Viability assay - alamar blue signal for LCMV Primary Screen (AID 1347085; calls by dose curve; tested in HEK293 reporter line; also: nearly all actives have a fitted effect of over 80% in size; also: potency is read from the fitted curve at half-maximal effect)
[4] = biological target: Nucleoprotein (Lymphocytic choriomeningitis virus (strain Armstrong)) (UniProt P09992); assay: qHTS for Inhibitors of the Functional Ribonucleoprotein Complex (vRNP) of Lymphocytic Choriomeningitis Arenaviruses (LCMV): LCMV Primary Screen - GLuc reporter signal (AID 1347086; calls by dose curve; also: nearly all actives have a fitted effect of over 70% in size; also: potency is read from the fitted curve at half-maximal effect)
[5] = qHTS of pediatric cancer cell lines to identify multiple opportunities for drug repurposing: Primary screen for TC32 cells (AID 1347089); also: nearly all actives have a fitted effect of over 60% in size
Procedure, shortened: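 Luminescent ATP read-out (CellTiter-Glo) of metabolically active TC32 cells after 48 h exposure. Concentration-response curves came from 11-point (MIPE, 0.78 nM–46 µM) or 8-point (NPC, 0.59 nM–46 µM) primary titrations; follow-up used 11 points.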

[6] = qHTS of pediatric cancer cell lines to identify multiple opportunities for drug repurposing: Primary screen for DAOY cells (AID 1347090); also: series mostly up to about 46 µM; nearly all actives have a fitted effect of over 55% in size
Procedure, shortened: (§1)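 Eight- or eleven-point concentration series, 48 h treatment at 37 degrees C in growth media; readout CellTiter-Glo luminescence. Potency and efficacy were taken from the concentration-response curves.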

[7] = qHTS of pediatric cancer cell lines to identify multiple opportunities for drug repurposing: Primary screen for SJ-GBM2 cells (AID 1347091)
Procedure, shortened: as §1

[8] = qHTS of pediatric cancer cell lines to identify multiple opportunities for drug repurposing: Primary screen for A673 cells (AID 1347092); also: nearly all actives have a fitted effect of over 45% in size
Procedure, shortened: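 Cell viability of A673 measured by CellTiter-Glo ATP luminescence after 48 hours compound exposure. Dilution series spanned 0.78 nM to 46 µM (MIPE, 11-point) or 0.59 nM to 46 µM (NPC, 8-point); bortezomib 2.3 uM positive control.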

[9] = qHTS of pediatric cancer cell lines to identify multiple opportunities for drug repurposing: Primary screen for SK-N-MC cells (AID 1347093); also: potency is read from the fitted curve at half-maximal effect
Procedure, shortened: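 Metabolically active cells were quantified by ATP-dependent luminescence (CellTiter-Glo, 15 min at room temperature) following 48 h treatment. Cells had been plated at 500-1,000 per well and settled for 5 h beforehand.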

[10] = qHTS of pediatric cancer cell lines to identify multiple opportunities for drug repurposing: Primary screen for BT-37 cells (AID 1347094); also: series mostly up to about 57 µM
Procedure, shortened: (§2)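 Cells plated at 500-1,000/well in growth medium, compounds added after 5 h. MIPE tested at 11 points (from 0.78 nM), NPC at 8 points (from 0.59 nM). CellTiter-Glo luminescence after 48 h; concentration-response curves from primary screen.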

[11] = qHTS of pediatric cancer cell lines to identify multiple opportunities for drug repurposing: Primary screen for NB-EBc1 cells (AID 1347095)
Procedure, shortened: as §2

[12] = qHTS of pediatric cancer cell lines to identify multiple opportunities for drug repurposing: Primary screen for U-2 OS cells (AID 1347096); also: nearly all actives have a fitted effect of over 50% in size
Procedure, shortened: (§3)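 Cells (500-1,000/well) in growth media were settled 5 h at 37 degrees C, then given compounds for 48 h. Viability was read as CellTiter-Glo luminescence. Primary runs used MIPE at 11 points (0.78 nM-46 µM) and NPC at 8 points (0.59 nM-46 µM); follow-ups used 11 points.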

[13] = qHTS of pediatric cancer cell lines to identify multiple opportunities for drug repurposing: Primary screen for Saos-2 cells (AID 1347097); also: nearly all actives have a fitted effect of over 40% in size; also: potency is read from the fitted curve at half-maximal effect
Procedure, shortened: as §2

[14] = qHTS of pediatric cancer cell lines to identify multiple opportunities for drug repurposing: Primary screen for SK-N-SH cells (AID 1347098);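 also: DMSO served as neutral control and bortezomib at 2.3 µM as positive control; nearly all actives have a fitted effect of over 65% in size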
Procedure, shortened: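 Cells (500-1,000/well) rested 5 h, then received compounds for 48 h; metabolically active cells were measured by CellTiter-Glo luminescence. Final concentrations spanned up to 46 µM (MIPE, 11-point) or 0.59 nM-46 µM (NPC, 8-point) in primary screens, 11-point in follow-ups.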

[15] = qHTS of pediatric cancer cell lines to identify multiple opportunities for drug repurposing: Primary screen for NB1643 cells (AID 1347099); also: nearly all actives have a fitted effect of over 50% in size
Procedure, shortened: as §2

[16] = qHTS of pediatric cancer cell lines to identify multiple opportunities for drug repurposing: Primary screen for LAN-5 cells (AID 1347100)
Procedure, shortened: as §3

Measured: Potency

Nucleoprotein (Lymphocytic choriomeningitis virus (strain Armstrong)), sequence (P09992 whole entry, looked up): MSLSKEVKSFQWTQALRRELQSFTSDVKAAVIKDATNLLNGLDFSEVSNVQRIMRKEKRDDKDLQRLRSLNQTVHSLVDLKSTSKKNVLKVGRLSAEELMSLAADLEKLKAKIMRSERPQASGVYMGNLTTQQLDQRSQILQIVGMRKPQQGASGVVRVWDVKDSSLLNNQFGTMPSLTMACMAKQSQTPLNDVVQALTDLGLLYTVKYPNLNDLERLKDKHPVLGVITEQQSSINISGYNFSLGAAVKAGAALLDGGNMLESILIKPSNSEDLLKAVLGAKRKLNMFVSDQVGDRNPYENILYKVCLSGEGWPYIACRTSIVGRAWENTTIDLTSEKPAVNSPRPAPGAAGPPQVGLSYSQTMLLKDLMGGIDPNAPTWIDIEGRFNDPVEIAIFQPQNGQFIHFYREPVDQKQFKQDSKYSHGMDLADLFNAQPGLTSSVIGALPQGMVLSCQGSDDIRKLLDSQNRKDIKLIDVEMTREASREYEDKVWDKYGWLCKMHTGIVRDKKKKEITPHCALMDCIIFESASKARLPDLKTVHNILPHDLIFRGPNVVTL

C[C@]12CC[C@H](O)CC1=CC[C@@H]1[C@H]2CC[C@]2(C)C(c3cccnc3)=CC[C@H]12
inactive: [1] | [2] | [3] | [4]

NC(=O)C1CCCc2c1[nH]c1ccc(Cl)cc21 (stereo unspecified)
inactive: [1] | [2] | [3] | [4]

CC(=O)OCC(=O)[C@@]1(O)[C@H](C)C[C@H]2[C@@H]3C=C(C)C4=Cc5c(cnn5-c5ccccc5)C[C@]4(C)[C@@H]3[C@@H](O)C[C@@]21C
inactive: [1] | [2] | [3] | [4]

COc1ccccc1N1CCN(CC(O)COc2cc(OC)c(OC)c(OC)c2)CC1 (stereo unspecified)
inactive: [1] | [2] | [3] | [4]

COc1ncc(-c2ccc3nccc(-c4ccnnc4)c3c2)cc1NS(=O)(=O)c1ccc(F)cc1F
active: [1] 48.5 nM | [2] 9.7 nM | [3] 17.2 nM | [4] 34.3 nM

Cc1cccc(C)c1NC(=O)c1ccc(N)cc1
inactive: [1] | [2] | [3] | [4]

CCc1c(C)[nH]c2c1C(=O)C(CN1CCOCC1)CC2 (stereo unspecified)
inactive: [1] | [2] | [3] | [4]

O=C1C(CCC(O)c2ccc(F)cc2)C(c2ccc(O)cc2)N1c1ccc(F)cc1 (stereo unspecified)
inactive: [1] | [2] | [3] | [4]

COc1ccc(-c2ccc3c(N4CCOC[C@H]4C)nc(N4CCOC[C@H]4C)nc3n2)cc1CO
active: [1] 9.7 nM | [2] 15.3 nM | [3] 30.6 nM | [4] 30.6 nM

Cc1cc2c(cc1C1(c3ccc(C(=O)O)cn3)CC1)C(C)(C)CCC2(C)C
inactive: [1] | [2] | [3] | [4]

CCCCC/C(C=O)=C\c1ccccc1
inactive: [1] | [2] | [3] | [4]

CCN1CCN(c2cc3c(cc2F)c(=O)c(C(=O)O)cn3C2CC2)CC1
inactive: [1] | [2] | [3] | [4]

NCCCC(N)(C(=O)O)C(F)F (stereo unspecified)
inactive: [1] | [2] | [3] | [4]

CC[C@@H]1C(=O)N(C)c2cnc(Nc3ccc(C(=O)NC4CCN(C)CC4)cc3OC)nc2N1C1CCCC1
active: [1] 76.9 nM | [2] 48.5 nM | [3] 153 nM | [4] 30.6 nM

O=C1[C@H](Cc2ccc(O)cc2)N2C(=O)CCN(C(=O)NCc3ccccc3)[C@H]2CN1Cc1cccc2ccccc12
active: [1] 19300 nM | [2] 19300 nM | [3] 24300 nM | [4] 19300 nM

COc1cc(Nc2ncc3c(n2)-c2ccc(Cl)cc2C(c2c(F)cccc2OC)=NC3)ccc1C(=O)O
inactive: [1] | [2] | [3] | [4]

CCOc1ccc(Cc2cc([C@@H]3O[C@H](CO)[C@@H](O)[C@H](O)[C@@H]3O)ccc2Cl)cc1
inactive: [1] | [2] | [3] | [4]

CCC(=O)N1CCN(c2ccc(-n3c(=O)ccc4cnc5ccc(-c6cnc7ccccc7c6)cc5c43)cc2C(F)(F)F)CC1
active: [1] 38.5 nM | [2] 15.3 nM | [3] 27.3 nM | [4] 68.5 nM

CC1=NN(c2ccccc2)C(=O)C1
inactive: [1] | [2] | [3] | [4]

Nc1ccc(-c2ccc3ncc4ccc(=O)n(-c5cccc(C(F)(F)F)c5)c4c3c2)cn1
active: [1] 2.4 nM | [2] 2.7 nM | [3] 5.4 nM | [4] 5.4 nM

CC1(C)CCC(c2ccc(Cl)cc2)=C(CN2CCN(c3ccc(C(=O)NS(=O)(=O)c4ccc(N[C@H](CCN5CCOCC5)CSc5ccccc5)c(S(=O)(=O)C(F)(F)F)c4)cc3)CC2)C1
inactive: [1] | [2] | [3] | [4]

CN1[C@@H]2CC[C@H]1CC(OC(=O)C(O)c1ccccc1)C2 (stereo partly specified)
inactive: [1] | [2] | [3] | [4]

C#CC(C)(CC)OC(=O)c1ccccc1C(=O)O (stereo unspecified)
inactive: [1] | [2] | [3] | [4]

CC(C)(C)c1cc(C(=O)O)c(NC(=O)Nc2ccc3[nH]ncc3c2)s1
inactive: [1] | [2] | [3] | [4]

CC1(C)SCCN(S(=O)(=O)c2ccc(OCC#CCO)cc2)[C@@H]1C(=O)NO
inactive: [1] | [2] | [3] | [4]

CNC(=O)c1ccc(N2C(=S)N(c3ccc(C#N)c(C(F)(F)F)c3)C(=O)C2(C)C)cc1F
inactive: [1] | [2] | [3] | [4]

OC[C@H]1O[C@@H](n2cnc3c2NC=NC[C@@H]3O)C[C@H]1O
inactive: [1] | [2] | [3] | [4]

OCc1ccccn1
inactive: [1] | [2] | [3] | [4]

S=C(NCc1ccc2c(c1)OCO2)N1CCN(c2ncnc3c2oc2ccccc23)CC1
inactive: [1] | [2] | [3] | [4]

CS(=O)(=O)c1cccc(CNc2nc(Nc3ccc4c(c3)CCC(=O)N4)ncc2C(F)(F)F)c1
inactive: [1] | [3] | [4]
active: [2] 38500 nM

Cc1cc(Nc2nc(N[C@@H](C)c3ncc(F)cn3)ncc2Cl)n[nH]1
inactive: [1] | [2] | [3] | [4]

S=c1[nH]c2ccccc2s1
inactive: [1] | [2] | [3] | [4]

CC(=O)Oc1cccc(C)c1
inactive: [1] | [2] | [3] | [4]

O=C(C=Cc1c(C(=O)O)[nH]c2cc(Cl)cc(Cl)c12)Nc1ccccc1
inactive: [1] | [2] | [3] | [4]

COc1nc(C)cnc1NS(=O)(=O)c1cccnc1-c1ccc(-c2nnco2)cc1
inactive: [1] | [2] | [3] | [4]

C[C@]12COC(=O)C[C@@H]1CC[C@@H]1[C@H]2CC[C@@]2(C)[C@H]1CC[C@]2(C)O
inactive: all assays above

N#Cc1c(O)c2c(-c3ccc(-c4ccccc4O)cc3)csc2[nH]c1=O
inactive: [1] | [2] | [3] | [4]

CC(C)(c1ccc(O)cc1)c1ccc(O)cc1
inactive: [1] | [2] | [3] | [4]

Cc1[nH]nc2ccc(-c3cncc(OC[C@@H](N)Cc4ccccc4)c3)cc12
active: [1] 432 nM | [2] 172 nM | [3] 1370 nM | [4] 273 nM

CCCCCCCCOc1ccc(C(=O)c2ccccc2)c(O)c1
inactive: [1] | [2] | [3] | [4]

Nc1ccc(S(=O)(=O)Nc2ccccc2)cc1
inactive: [1] | [2] | [3] | [4]

Cc1cn(-c2cc(NC(=O)c3ccc(C)c(Nc4nccc(-c5cccnc5)n4)c3)cc(C(F)(F)F)c2)cn1
inactive: [1] | [2] | [3] | [4]

C[C@H]([C@H](O)CCC(C)(C)O)[C@H]1CC[C@@]2(O)C3=CC(=O)[C@@H]4C[C@@H](O)[C@@H](O)C[C@]4(C)[C@@H]3CC[C@]12C
inactive: all assays above

OCCCBr
inactive: all assays above

Nc1c(Cl)c(Cl)c(Cl)c(Cl)c1Cl
inactive: all assays above

NC(CO)(CO)CCc1ccc(Sc2cccc(OCc3ccccc3)c2)cc1Cl
inactive: [1] | [2] | [3] | [4]

CCCCCCCCCCCCCC(=O)OC(C)C
inactive: [1] | [2] | [3] | [4]

Cc1c(C(=O)Nc2ccc(N3C[C@@H](C)O[C@@H](C)C3)nc2)cccc1-c1ccc(OC(F)(F)F)cc1
inactive: [1] | [2] | [3] | [4]

CCOC(=O)[C@@H](N)CCC(=O)N[C@@H](CSCc1ccccc1)C(=O)N[C@@H](C(=O)OCC)c1ccccc1
inactive: [1] | [2] | [3] | [4]

COc1nc(-c2ccc3c(c2)OCO3)n(-c2ccc(NC(=O)CSc3ccccc3)cc2)n1
inactive: [1] | [2] | [3] | [4]

c1ccc2c(CN3CCNCC3)cccc2c1
active: [9] 29600 nM
not listed: [15] | [16]
inactive: all other assays above

COc1ccccc1O
inactive: [1] | [2] | [3] | [4]

OCCC#Cc1nc(-c2ccc(F)cc2)c(-c2ccncc2)n1CCCc1ccccc1
inactive: [1] | [2] | [3] | [4]

O=C(Nc1ccc(OC(F)(F)F)cc1)c1sccc1NCc1ccnc2ccccc12
inactive: [1] | [2] | [3] | [4]

O=c1[nH]c(-c2ccc(C(F)(F)F)cc2)nc2c1CSCC2
inactive: [1] | [2] | [3] | [4]

CN(C)CCN(C)C(=O)c1ccc(NC(=O)Nc2ccc(-c3nc(N4CCOCC4)c4ccn(CC(F)(F)F)c4n3)cc2)cc1
active: [1] 48.5 nM | [2] 48.5 nM | [3] 43.2 nM | [4] 76.9 nM

C1CCC(NC2CCCCC2)CC1
inactive: all assays above

CCCCC(CC)COC(=O)c1ccccc1C(=O)O (stereo unspecified)
inactive: [1] | [2] | [3] | [4]

O=C(O)COc1nc(Cl)c(Cl)cc1Cl
active: [9] 1 nM | [13] 1 nM
inactive: all other assays above

CCC1(CCC(C)C)C(=O)NC(=O)NC1=O
inactive: all assays above

Nc1ccc(Cl)cc1
inactive: all assays above

CC[N+]1(CCOC(=O)C(O)(c2ccccc2)c2ccccc2)CCCCC1
inactive: all assays above
